In PubChem BioAssay (NCATS):
Inconclusive results are not listed. Activity calls are given as the source filed them. Calls come from the whole dose curve; as a rule, active = well fitted curve in the direction sought with a large enough effect; inconclusive = small, poorly fitted or top-dose-only effect, or another doubt; inactive = no such curve, though single readings can be large; an effect the other way counts as inactive or inconclusive.

What was measured:
[1] = system: HEK293; assay: Cytotoxic Profiling of Annotated Libraries Using Quantitative High-Throughput Screening (AID 1296008); conditions: Five cell lines viability, CellTiter-Glo ATP luminescence, 48-72 h; max response: stronger effect = lower value; note: nearly all actives have a fitted effect of over 60% in size; note: potency is the fitted concentration of half-maximal effect; for max response: % is set by controls: 0 for no effect and ±100 for the full control effect
Summary of the method: (§1)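 Cells exposed to compounds for 48 or 72 hr at 37 degrees Celsius. Viability read as ATP-coupled luminescence with CellTiter-Glo after 10 min at room temperature.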

[2] = system: CAOV3; assay: Primary qHTS to identify gynecologic anti-cancer compounds using libraries of approved drugs and bioactive compounds (AID 1345084); conditions: Gynecologic cancer cell panel viability, ATPlite luminescence, 48 h; series mostly up to 57.5 µM; note: nearly all actives have a fitted effect of over 55% in size; note: potency is the fitted concentration of half-maximal effect; for activity change, negative = cytotoxicity: % is set by controls: 0 for no effect and ±100 for the full control effect
Summary of the method: (§2)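 In this quantitative HTS, cell killing is estimated from loss of ATP-dependent luciferase light. Cells see five compound concentrations over a 48 h exposure.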

[3] = system: CASKI; assay: as above; conditions: Gynecologic cancer cell panel viability, ATPlite luminescence, 48 h; series mostly up to 57.5 µM
Summary of the method: as §2

[4] = system: HeLa; assay: as above; conditions: Gynecologic cancer cell panel viability, ATPlite luminescence, 48 h; series mostly up to 57.5 µM
Summary of the method: as §2

[5] = system: JEG-3; assay: as above; conditions: Gynecologic cancer cell panel viability, ATPlite luminescence, 48 h; series mostly up to 57.5 µM
Summary of the method: as §2

[6] = system: OV90; assay: as above; conditions: Gynecologic cancer cell panel viability, ATPlite luminescence, 48 h; series mostly up to 57.5 µM
Summary of the method: as §2

[7] = system: C33A; assay: as above; conditions: Gynecologic cancer cell panel viability, ATPlite luminescence, 48 h; series mostly up to 57.5 µM
Summary of the method: as §2

[8] = system: Es-2; assay: as above; conditions: Gynecologic cancer cell panel viability, ATPlite luminescence, 48 h; series mostly up to 57.5 µM
Summary of the method: as §2

[9] = system: Hek293T; assay: as above; conditions: Gynecologic cancer cell panel viability, ATPlite luminescence, 48 h, control line for the selectivity index; series mostly up to 57.5 µM
Summary of the method: as §2

[10] = system: HaCat; assay: Cytotoxic Profiling of Annotated Libraries Using Quantitative High-Throughput Screening (AID 1296008); conditions: Five cell lines viability, CellTiter-Glo ATP luminescence, 48-72 h; max response: stronger effect = lower value; note: nearly all actives have a fitted effect of over 60% in size; note: potency is the fitted concentration of half-maximal effect; for max response: % is set by controls: 0 for no effect and ±100 for the full control effect
Summary of the method: as §1

[11] = system: KB-3-1; assay: as above; conditions: Five cell lines viability, CellTiter-Glo ATP luminescence, 48-72 h; max response: stronger effect = lower value
Summary of the method: as §1

[12] = system: NIH3T3; assay: as above; conditions: Five cell lines viability, CellTiter-Glo ATP luminescence, 48-72 h; max response: stronger effect = lower value
Summary of the method: as §1

[13] = system: HACAT; assay: qHTS assay to identify novel small-molecules to repurpose for Merkel cell carcinoma treatment (AID 1296009); conditions: MCC and control cell lines, CellTiter-Glo viability, 72 h; at 44.8 µM (top of the series) unless noted; note: nearly all actives have a fitted effect of over 60% in size
Summary of the method: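 Cells were treated for 72 hr at 37 degree celsius with compounds in 8- or 11-point dose response. Viability was read by CellTiter-Glo luminescence, normalized to no-cell (cytotoxicity) and DMSO controls.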

CNc1ccc([N+](=O)[O-])c(Nc2ccc3[nH]ncc3c2)n1
inactive: Potency [2] | Potency [3] | Potency [5] | Potency [6]
active: Potency [1] 18.4 µM | Potency [4] 25.1 µM

C=C1C(=O)O[C@@H]2[C@H]1CC[C@H](C)C(CCC(=O)O)C2(C)O (some centres not stated)
active: Potency [1] 23.1 µM
inactive: Potency [7] | Potency [3] | Potency [4]

Nc1nc(Nc2ccc3c(c2)CCC(N2CCCC2)CC3)nn1-c1cc2c(nn1)-c1ccccc1CCC2 (configuration not stated)
inactive: Potency [5] | Potency [6]
active: Potency [1] 8.2 µM | Potency [2] 7.94 µM

Cc1[nH]c(/C=C2\C(=O)Nc3ccc(F)cc32)c(C)c1C(=O)NCCN1CCCC1
active: Potency [1] 14.6 µM
inactive: Potency [7] | Potency [3] | Potency [8] | Potency [9] | Potency [5] | Potency [6]

C=C1C(=O)O[C@@H]2C[C@@]3(C)CCCC(=C)[C@]3(O)C[C@H]12
inactive: Potency [7] | Potency [3] | Potency [8] | Potency [4] | Potency [5] | Potency [6]
active: Potency [1] 13 µM

CC1CCCC(O)CC(=O)c2c(O)cc(O)cc2CC(=O)O1 (configuration not stated)
active: Potency [1] 8.05 µM
inactive: Potency [2] | Potency [5] | Potency [6]

Cc1cc(F)c(C(=O)Nc2cccc(-c3nncn3C(C)C)n2)cc1-n1cnc(C2CC2)c1
active: Potency [1] 10 µM
inactive: Potency [2] | Potency [3] | Potency [8] | Potency [9] | Potency [5] | Potency [6]

Cc1nc(Nc2cnn(C3CCNCC3)c2)nc2c1N(C)C(=O)c1cc3ccccc3cc1N2C
inactive: Potency [7] | Potency [3] | Potency [8] | Potency [9] | Potency [5] | Potency [6]
active: Potency [1] 25.9 µM

CCN1CCN(Cc2ccc(NC(=O)c3ccc(C)c(Oc4ccnc5[nH]ccc45)c3)cc2C(F)(F)F)CC1
active: Potency [1] 9.04 µM
inactive: Potency [2] | Potency [8] | Potency [4] | Potency [9]

C[C@H]1[C@H](/C=C/c2ccc(-c3ccccc3C#N)cn2)[C@@H]2[C@@H](C)OC(=O)[C@@H]2C[C@@H]1C
active: Potency [1] 13 µM
inactive: Potency [2] | Potency [6]

CCCCCCCCn1cc(CN(CC)CC)c2cc(-c3cnc(N)nc3)ccc21
active: Potency [1] 16.4 µM
inactive: Potency [3] | Potency [4] | Potency [9] | Potency [5]

C[C@H](Oc1cc(-c2cnn(C3CCNCC3)c2)cnc1N)c1c(Cl)ccc(F)c1Cl
active: Potency [1] 9.2 µM
inactive: Potency [7] | Potency [3] | Potency [8] | Potency [4] | Potency [9] | Potency [5]

CC(=O)OC1CC2(C)C(CCC(C)C23Cc2c(O)cc(CO)c(C=O)c2O3)C(C)(C)C1O (configuration not stated)
inactive: outcome [10] | max response [11] 1.75% | max response [12] 1.46% | outcome [13] inactive [at 17.4 µM] | Potency [7] | Potency [3] | Potency [8] | Potency [4] | Potency [9] | Potency [5] | Potency [6]

C=C1C(=O)OC2/C=C(\COC(C)=O)CC/C=C(\C=O)CC(OC(=O)C(C)CC)C12 (configuration not stated)
inactive: Potency [3] | Potency [4] | Potency [6]
active: Potency [1] 3.55 µM

COc1cc(-n2cnc3cc(-c4ccc(Cl)cc4)sc3c2=O)ccc1OCCN1CCCC1
active: Potency [1] 10.3 µM
inactive: Potency [4] | Potency [5]

CN1c2c(nc(N)[nH]c2=O)NC[C@@H]1CNc1ccc(C(=O)N[C@@H](CCC(=O)O)C(=O)O)cc1
inactive: max response [10] -4.13% | outcome [11]

N#CC(CCCN1CCC(O)(c2ccc(Cl)cc2)CC1)(c1ccccc1)c1ccccc1
active: Potency [6] 15.8 µM
inactive: max response [1] -108% | Potency [9] | Potency [5]

C=C1C(=O)OC2C1CCC1(C)C(O)CCC(=C)C21 (configuration not stated)
inactive: outcome [10] | max response [11] 7.7% | max response [12] -19.9% | outcome [13] | Potency [7] | Potency [2] | Potency [3] | Potency [8] | Potency [4] | Potency [9] | Potency [5] | Potency [6]

Cc1ccc(NC(=O)C(C)C)cc1C1CCN(Cc2ccc(Oc3ccc(F)c(F)c3)cc2)CC1
inactive: Potency [3] | Potency [4] | Potency [5]
active: Potency [1] 13 µM

S=C(c1ccc(-c2ccc(Cl)c(Cl)c2)o1)N1CCCCC1
inactive: outcome [10] | max response [11] 6.89% | max response [12] 2.68% | outcome [13] | Potency [7] | Potency [2] | Potency [3] | Potency [8] | Potency [4] | Potency [9] | Potency [5] | Potency [6]

CC(CCC1(O)OC2CC3C4CC=C5C[C@@H](O[C@@H]6O[C@H](CO)[C@@H](O[C@@H]7O[C@@H](C)[C@H](O)[C@@H](O)[C@H]7O)[C@H](O)[C@H]6O[C@@H]6O[C@@H](C)[C@H](O)[C@@H](O)[C@H]6O)CC[C@]5(C)C4CC[C@]3(C)[C@@]2(O)[C@@H]1C)CO[C@@H]1O[C@H](CO)[C@@H](O)[C@H](O)[C@H]1O (some centres not stated)
active: Potency [2] 1 µM
inactive: outcome [10] | outcome [11] | max response [12] 4.51% | outcome [13] inactive [at 9.27 µM] | activity change, negative = cytotoxicity [7] -5.46% [at 11.6 µM] | activity change, negative = cytotoxicity [3] 14.6% [at 11.6 µM] | activity change, negative = cytotoxicity [8] 10.8% [at 11.6 µM] | activity change, negative = cytotoxicity [4] 4.9% [at 11.6 µM] | activity change, negative = cytotoxicity [9] 7.85% [at 11.6 µM] | activity change, negative = cytotoxicity [5] 5.47% [at 11.6 µM] | activity change, negative = cytotoxicity [6] 3.45% [at 11.6 µM]

Fc1ccc(-c2cncc(CN3CCN(c4cccc5c4OCCO5)CC3)c2)cc1
inactive: outcome [10] | max response [11] -10.8% | max response [12] -12.4% | outcome [13] | Potency [7] | Potency [2] | Potency [3] | Potency [8] | Potency [4] | Potency [9] | Potency [5] | Potency [6]
